According to PubChem BioAssay (Tox21):
Records with an inconclusive call do not appear. Active and inactive are the calls of the source. Calls follow the shape of the dose curve; as a rule, active = well fitted curve in the direction sought with a large enough effect in the repeat runs; inconclusive = weak or mixed curves; inactive = no such curve, though single readings can be large; an effect the other way counts as inactive or inconclusive.

Experiments:
[1] = qHTS RealTime-Glo MT Cell Viability Assay in HEK293 cells - 16 hour (AID 1224872); also: top concentration of the series differs between compounds; nearly all actives have a fitted effect of over 50% in size
Procedure, shortened: (§1)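 Quantitative high-throughput screen of the Tox21 10K library in HEK293: cells and RealTime-Glo reagents plated together, compound added at 5 h, luminescence monitored through 40 h at 37 C.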

[2] = qHTS RealTime-Glo MT Cell Viability Assay in HepG2 cells - 8 hour (AID 1224873); also: nearly all actives have a fitted effect of over 55% in size
Procedure, shortened: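 HepG2 cells (600/well) mixed with RealTime-Glo MT reagent, settled 5 h at 37 C/5% CO2 before compound addition. Nonlytic NanoLuc luminescence from viable-cell prosubstrate reduction read repeatedly during 40 h treatment at 37 C.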

[3] = qHTS RealTime-Glo MT Cell Viability Assay in HEK293 cells - 40 hour (AID 1224874); conditions: RealTime-Glo luminescence; max response: hits give low values; also: nearly all actives have a fitted effect of over 50% in size
Procedure, shortened: (§2)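 Viable HEK293 cells reduce a cell-permeant prosubstrate; the product diffuses out and is consumed by NanoLuc in the medium to give light. Compounds went in after a 5 h incubation and plates were read over the treatment course.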

[4] = A CellTox Green Cytotoxicity Assay to monitor cytotoxicity in HEK293 cells - 24 hour (AID 1224875); also: series mostly up to about 77 µM; nearly all actives have a fitted effect of over 45% in size
Procedure, shortened: (§3)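 Fluorescence intensity, read at 0, 8, 16, 24, 32 and 40 h of compound treatment, reflected dye binding to DNA of dead HEK293 cells; compounds (23 nL, DMSO) were added 5 h after plating cells with reagent.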

[5] = A CellTox Green Cytotoxicity Assay to monitor cytotoxicity in HepG2 cells - 16 hour (AID 1224876); also: nearly all actives have a fitted effect of over 45% in size
Procedure, shortened: (§4)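 Using 1536-well format, dye-containing HepG2 suspension was seeded, allowed 5 h at 37 C/5% CO2, dosed by pintool with compounds, positive and negative controls, and imaged for fluorescence across 40 h.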

[6] = qHTS RealTime-Glo MT Cell Viability Assay in HepG2 cells - 32 hour (AID 1224877); also: nearly all actives have a fitted effect of over 55% in size
Procedure, shortened: (§5)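 Compound treatment began 5 h after plating HepG2 cells (600/well) with NanoLuc luciferase and prosubstrate. Plates stayed at 37 C for 40 h; luminescence was captured at six time points, 0 h through 40 h.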

[7] = A CellTox Green Cytotoxicity Assay to monitor cytotoxicity in HepG2 cells - 24 hour (AID 1224878); also: nearly all actives have a fitted effect of over 45% in size
Procedure, shortened: as §4

[8] = A CellTox Green Cytotoxicity Assay to monitor cytotoxicity in HepG2 cells - 40 hour (AID 1224879); also: nearly all actives have a fitted effect of over 40% in size
Procedure, shortened: as §4

[9] = qHTS RealTime-Glo MT Cell Viability Assay in HEK293 cells - 0 hour (AID 1224880); also: top concentration of the series differs between compounds; nearly all actives have a fitted effect of over 45% in size
Procedure, shortened: as §2

[10] = A CellTox Green Cytotoxicity Assay to monitor cytotoxicity in HEK293 cells - 32 hour (AID 1224881); also: nearly all actives have a fitted effect of over 40% in size
Procedure, shortened: as §3

[11] = A CellTox Green Cytotoxicity Assay to monitor cytotoxicity in HepG2 cells - 0 hour (AID 1224882); also: nearly all actives have a fitted effect of over 35% in size
Procedure, shortened: as §4

[12] = A CellTox Green Cytotoxicity Assay to monitor cytotoxicity in HepG2 cells - 32 hour (AID 1224883); also: nearly all actives have a fitted effect of over 50% in size
Procedure, shortened: as §4

[13] = A CellTox Green Cytotoxicity Assay to monitor cytotoxicity in HEK293 cells - 8 hour (AID 1224884); also: nearly all actives have a fitted effect of over 35% in size
Procedure, shortened: as §3

[14] = qHTS RealTime-Glo MT Cell Viability Assay in HepG2 cells - 16 hour (AID 1224885); also: nearly all actives have a fitted effect of over 50% in size
Procedure, shortened: as §5

[15] = qHTS RealTime-Glo MT Cell Viability Assay in HEK293 cells - 24 hour (AID 1224886)
Procedure, shortened: as §1

[16] = qHTS RealTime-Glo MT Cell Viability Assay in HEK293 cells - 8 hour (AID 1224887)
Procedure, shortened: as §2

[17] = A CellTox Green Cytotoxicity Assay to monitor cytotoxicity in HEK293 cells - 16 hour (AID 1224888); also: nearly all actives have a fitted effect of over 35% in size
Procedure, shortened: as §3

[18] = qHTS RealTime-Glo MT Cell Viability Assay in HepG2 cells - 0 hour (AID 1224889); also: nearly all actives have a fitted effect of over 50% in size
Procedure, shortened: as §5

[19] = A CellTox Green Cytotoxicity Assay to monitor cytotoxicity in HepG2 cells - 8 hour (AID 1224890); also: nearly all actives have a fitted effect of over 45% in size
Procedure, shortened: as §4

[20] = qHTS assay to identify small molecule antagonists of the estrogen receptor alpha (ER-alpha) signaling pathway using the BG1 cell line in the presence of 0.1 nM 17-beta-estradiol - cell viability counter screen (AID 1259241); also: nearly all actives have a fitted effect of over 40% in size
Procedure, shortened: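 Live-cell protease activity (CellTiter-Fluor fluorescence, 30 min) was read in the same wells after VM7Luc4E2 cells had been exposed to compounds with 0.1 nM 17beta-estradiol for 22 hr at 37C.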
% is scaled to controls: 0 for no effect and ±100 for the full control effect.

COc1cc(C(=O)NCc2ccc(OCCN(C)C)cc2)cc(OC)c1OC
inactive: Potency [1] | outcome [2] | max response [3] -23.7% | outcome [4] | outcome [5] | Potency [6] | outcome [7] | Potency [8] | Potency [9] | outcome [10] | Potency [11] | Potency [12] | outcome [13] | outcome [14] | Potency [15] | Potency [16] | outcome [17] | Potency [18] | outcome [19] | outcome [20]

Cc1coc2ccccc2c1=O
inactive: Potency [1] | outcome [2] | max response [3] -0.146% | outcome [4] | outcome [5] | Potency [6] | outcome [7] | Potency [8] | Potency [9] | outcome [10] | Potency [11] | Potency [12] | outcome [13] | outcome [14] | Potency [15] | Potency [16] | outcome [17] | Potency [18] | outcome [19] | outcome [20]

Nc1c2c(nc3c1CCC3)CCCC2
inactive: Potency [1] | outcome [2] | max response [3] 0.303% | outcome [4] | outcome [5] | Potency [6] | outcome [7] | Potency [8] | Potency [9] | outcome [10] | Potency [11] | Potency [12] | outcome [13] | outcome [14] | Potency [15] | Potency [16] | outcome [17] | Potency [18] | outcome [19]

CO[C@@]1(NC(=O)CSC[C@@H](N)C(=O)O)C(=O)N2C(C(=O)O)=C(CSc3nnnn3C)CS[C@@H]21
inactive: Potency [1] | outcome [2] | max response [3] -2.75% | outcome [4] | outcome [5] | Potency [6] | outcome [7] | Potency [8] | Potency [9] | outcome [10] | Potency [11] | Potency [12] | outcome [13] | outcome [14] | Potency [15] | Potency [16] | outcome [17] | Potency [18] | outcome [19] | outcome [20]

CCCCCC(C)N (stereo unspecified)
inactive: Potency [1] | outcome [2] | max response [3] 1.04% | outcome [4] | outcome [5] | Potency [6] | outcome [7] | Potency [8] | Potency [9] | outcome [10] | Potency [11] | Potency [12] | outcome [13] | outcome [14] | Potency [15] | Potency [16] | outcome [17] | Potency [18] | outcome [19] | outcome [20]

C[C@@H]1CCC[C@H](C)N1
inactive: Potency [1] | outcome [2] | max response [3] 0.353% | outcome [4] | outcome [5] | Potency [6] | outcome [7] | Potency [8] | Potency [9] | outcome [10] | Potency [11] | Potency [12] | outcome [13] | outcome [14] | Potency [15] | Potency [16] | outcome [17] | Potency [18] | outcome [19] | outcome [20]

CC(C)(C)OC(=O)c1cccc(N)c1
inactive: Potency [1] | outcome [2] | max response [3] -10% | outcome [4] | outcome [5] | Potency [6] | outcome [7] | Potency [8] | Potency [9] | outcome [10] | Potency [11] | Potency [12] | outcome [13] | outcome [14] | Potency [15] | Potency [16] | outcome [17] | Potency [18] | outcome [19] | outcome [20]

CN(C)CCN(C)CCN(C)C
inactive: Potency [1] | outcome [2] | max response [3] 4.88% | outcome [4] | outcome [5] | Potency [6] | outcome [7] | Potency [8] | Potency [9] | outcome [10] | Potency [11] | Potency [12] | outcome [13] | outcome [14] | Potency [15] | Potency [16] | outcome [17] | Potency [18] | outcome [19] | outcome [20]

CCCCOC(=O)CCC(C)=O
inactive: Potency [1] | outcome [2] | max response [3] -4.42% | outcome [4] | outcome [5] | Potency [6] | outcome [7] | Potency [8] | Potency [9] | outcome [10] | Potency [11] | Potency [12] | outcome [13] | outcome [14] | Potency [15] | Potency [16] | outcome [17] | Potency [18] | outcome [19] | outcome [20]

CCCOC(=O)CC
inactive: Potency [1] | outcome [2] | max response [3] 8.31% | outcome [4] | outcome [5] | Potency [6] | outcome [7] | Potency [8] | Potency [9] | outcome [10] | Potency [11] | Potency [12] | outcome [13] | outcome [14] | Potency [15] | Potency [16] | outcome [17] | Potency [18] | outcome [19]

O=C(O)CNC(=O)c1ccccc1
inactive: Potency [1] | outcome [2] | max response [3] -1.85% | outcome [4] | outcome [5] | Potency [6] | outcome [7] | Potency [8] | Potency [9] | outcome [10] | Potency [11] | Potency [12] | outcome [13] | outcome [14] | Potency [15] | Potency [16] | outcome [17] | Potency [18] | outcome [19]

Cc1ncc([C@@H](CCCCCCc2ccc3c(n2)NCCC3)CC(=O)O)cn1
inactive: Potency [1] | outcome [2] | max response [3] 4.72% | outcome [4] | outcome [5] | Potency [6] | outcome [7] | Potency [8] | Potency [9] | outcome [10] | Potency [11] | Potency [12] | outcome [13] | outcome [14] | Potency [15] | Potency [16] | outcome [17] | Potency [18] | outcome [19] | outcome [20]

CC1(C)OC[C@@H](COC(=O)CCc2ccc(OC[C@@H](O)CNCCNC(=O)N3CCOCC3)cc2)O1
inactive: Potency [1] | outcome [2] | max response [3] 4.31% | outcome [4] | outcome [5] | Potency [6] | outcome [7] | Potency [8] | Potency [9] | outcome [10] | Potency [11] | Potency [12] | outcome [13] | outcome [14] | Potency [15] | Potency [16] | outcome [17] | Potency [18] | outcome [19]

NC(CCC(=O)O)C(=O)O (stereo unspecified)
inactive: Potency [1] | outcome [2] | max response [3] 16.4% | outcome [4] | outcome [5] | Potency [6] | outcome [7] | Potency [8] | Potency [9] | outcome [10] | Potency [11] | Potency [12] | outcome [13] | outcome [14] | Potency [15] | Potency [16] | outcome [17] | Potency [18] | outcome [19] | outcome [20]
